What all share (experiment): NCI-60 one-dose screen, 48 h (100 = growth as untreated, 0 = no growth, -100 = all killed)
One experiment deals with SK-MEL-2 melanoma. The note with it: 10 µM unless noted.
A further experiment deals with EKVX NSCLC. The note with it: 10 µM unless noted.
A further experiment has as its system SN12C renal. Particulars: 10 µM unless noted.
The next experiment has as its system UO-31 renal. The note with it: 10 µM unless noted.
The subject of the next experiment is TK-10 renal. Particulars: 10 µM unless noted.
Another experiment relates to ACHN renal. The note with it: 10 µM unless noted.
The next experiment relates to CAKI-1 renal. The note with it: 10 µM unless noted.
Another experiment has as its system A498 renal. The note with it: 10 µM.
A further experiment relates to CCRF-CEM leukemia. The note with it: 10 µM unless noted.
In another experiment the test system is HL-60(TB) leukemia. Particulars: 10 µM unless noted.

SMILES strings stand for the structures. Compounds without any hit were thinned out: in the full panel of roughly 83,000, 20% have a hit.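 Values shown are percent growth following 48 h exposure of cells in 96-well plates to a single concentration of compound; below 10 was considered active.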 Unmarked numbers belong to inactive results. The source made the active and inactive calls.

Consider `Cc1c(NS(=O)(=O)c2ccccc2)ccc([N+](=O)[O-])c1Cl`, for which the growth with SK-MEL-2 melanoma was 65.1%; with EKVX NSCLC it was 65.3%; in the experiment with SN12C renal, 58.6%; in the experiment with UO-31 renal, 45.1%; in the experiment with TK-10 renal, 77%; in the experiment with ACHN renal it was 69.7%. Also, the growth in the experiment on CAKI-1 renal was 47.8%; with A498 renal, 59.3%; in the experiment with CCRF-CEM leukemia it was 64.3%.

Regarding `CN1CC(CNC(=O)OCc2ccccc2)CC2c3cccc4c3c(cn4C)CC21` (stereo not drawn), the growth in the experiment with SK-MEL-2 melanoma is 47.2%; with EKVX NSCLC it was 71.8%; in the experiment on SN12C renal, 45%; in the experiment on UO-31 renal, 32.5%; with TK-10 renal it was 53.9%; in the experiment on ACHN renal, 39.7%. Moreover, the growth is 52.9% with CAKI-1 renal, 57.6% in the experiment on A498 renal and 45.7% in the experiment on CCRF-CEM leukemia.

On to `COc1cccc(C=NC(Cc2cnc[nH]2)C(=O)O)c1O` (stereo not drawn), for which the growth in the experiment on SK-MEL-2 melanoma was 70%; with EKVX NSCLC, 102%; with SN12C renal, 97.5%; in the experiment on UO-31 renal it was 84.1%; in the experiment with TK-10 renal, 139%; in the experiment with ACHN renal it was 97.8%. The growth was 86.5% in the experiment on CAKI-1 renal, 98.2% in the experiment with A498 renal, 189% with HL-60(TB) leukemia and 69.6% in the experiment with CCRF-CEM leukemia.

`O=NNc1ccccn1`: the growth with SK-MEL-2 melanoma is 23.3%; with EKVX NSCLC, 109%; in the experiment with SN12C renal, 87.4%; in the experiment on UO-31 renal, 83.6%; in the experiment on TK-10 renal, 91%; in the experiment with ACHN renal it was 11.2%. Also, the growth was 43.6% in the experiment on CAKI-1 renal, 96.5% in the experiment on A498 renal, 73.8% with HL-60(TB) leukemia and 126% with CCRF-CEM leukemia.

For `CC(C)(C)C(=O)OCOP(=O)(NCc1ccccc1)C1CCCN(O)C1=O` (stereo not drawn), the growth in the experiment on SK-MEL-2 melanoma was 53.7%; in the experiment with EKVX NSCLC it was 67.3%; in the experiment on SN12C renal, 5.58% (active); in the experiment with UO-31 renal, 1.82% (active); with TK-10 renal, 68.9%; in the experiment on ACHN renal it was 34.2%. Further, the growth is 31.9% in the experiment with CAKI-1 renal, 52.2% in the experiment with HL-60(TB) leukemia and 12.9% with CCRF-CEM leukemia.

Regarding `CCOC(=O)N[C@H]1CCc2c(Br)c(OC)c(OC)c(OC)c2-c2ccc(SC)c(=O)cc21`, the growth in the experiment with SK-MEL-2 melanoma is 43.5%; with EKVX NSCLC, 45.4%; in the experiment with SN12C renal, 24.3%; with UO-31 renal, 27.3%; in the experiment on TK-10 renal it was 42.1%; in the experiment on ACHN renal it was 24.4%. The growth in the experiment on CAKI-1 renal was 3.95% (active); in the experiment with HL-60(TB) leukemia it was -39.9% (active); with CCRF-CEM leukemia, 1.82% (active).

`CC(CO)NC1CCCCC1` (stereo not drawn): the growth with SK-MEL-2 melanoma is 110%; in the experiment on EKVX NSCLC it was 102%; in the experiment on SN12C renal it was 111%; in the experiment on UO-31 renal, 86.8%; with TK-10 renal, 94.9%; in the experiment with ACHN renal, 109%. For the same compound, the growth in the experiment on CAKI-1 renal is 109%; in the experiment on A498 renal, 77.6%; in the experiment with CCRF-CEM leukemia, 123%.

Consider `CC1=C(CNO)C2=C(C)C3(CC3)[C@@](C)(O)C(=O)C2=C1`, for which the growth with SK-MEL-2 melanoma is -44.4% (active); in the experiment on EKVX NSCLC it was 9.85% (active); in the experiment with SN12C renal, 18.7%; with UO-31 renal, -57.7% (active); with TK-10 renal it was -0.334% (active); with ACHN renal it was -48.3% (active). The growth is -9.31% (active) in the experiment on CAKI-1 renal, -70.9% (active) in the experiment on A498 renal, 8.14% (active) in the experiment with HL-60(TB) leukemia and 73.9% in the experiment on CCRF-CEM leukemia.

In the case of `COC(=O)[C@@H](C)C[C@H](Cc1ccccc1)NC(=O)c1nc([C@@H](C[C@H](C(C)C)N(C)C(=O)[C@@H](NC(=O)[C@H]2CC(=O)CCN2C)C(C)C)OC(C)=O)sc1C(C)C`, the growth was 5.7% (active) in the experiment with SK-MEL-2 melanoma; 30% with EKVX NSCLC; 17.5% in the experiment on SN12C renal; 29.6% with UO-31 renal; 46.5% in the experiment with TK-10 renal; 21.9% with ACHN renal. The values for the growth in the experiment with CAKI-1 renal, in the experiment on HL-60(TB) leukemia and with CCRF-CEM leukemia were 34.6%, -36.7% (active) and 9.87% (active), respectively.

For `C/C(=C\c1ccn(-c2ccccc2N)n1)[C@@H]1C[C@@H]2O[C@]2(C)CCC[C@H](C)[C@H](O)[C@@H](C)C(=O)C(C)(C)[C@@H](O)CC(=O)O1`, the growth in the experiment with SK-MEL-2 melanoma was 33.2%; in the experiment on EKVX NSCLC, 44.8%; in the experiment with SN12C renal, 38%; with UO-31 renal, 41.5%; in the experiment on TK-10 renal it was 51.6%; in the experiment with ACHN renal, 46.3%. Also, the results for the growth in the experiment on CAKI-1 renal, in the experiment with A498 renal and in the experiment with CCRF-CEM leukemia were 40.4%, 13% and 19.6%, respectively.

Take `CN(C)C1C(=O)C(C(N)=O)=C(O)C2(O)C(=O)C3=C(O)c4c(O)cccc4C(C)(O)C3CC12.[Cl][Sb]([Cl])[Cl]` (stereo not drawn): the growth in the experiment on SK-MEL-2 melanoma is -7.83% (active); in the experiment with EKVX NSCLC, 41%; in the experiment on SN12C renal, 41.8%; in the experiment on UO-31 renal, 54.7%; with TK-10 renal it was 42.4%; in the experiment with ACHN renal it was 59%. The growth in the experiment on CAKI-1 renal was 12.3%; in the experiment with HL-60(TB) leukemia, 31.4%.

With `C[N+]12CN3CN(CN(C3)C1)C2`, the growth is 96.2% in the experiment with SK-MEL-2 melanoma; 96.4% in the experiment with EKVX NSCLC; 112% in the experiment with SN12C renal; 95.5% in the experiment on UO-31 renal; 128% with TK-10 renal; 108% in the experiment with ACHN renal. The growth with CAKI-1 renal was 83.6%; in the experiment with A498 renal, 109%; in the experiment with CCRF-CEM leukemia, 73.8%.

For `COc1cc2ncnc(Nc3ccc(F)c(Cl)c3)c2cc1OCC(=O)N1CCN(C)CC1`, the growth in the experiment on SK-MEL-2 melanoma was 94.4%; in the experiment with EKVX NSCLC, 61.8%; with SN12C renal it was 76.9%; in the experiment with UO-31 renal it was 55.9%; with TK-10 renal, 23.4%; with ACHN renal, 37.8%. In addition, the growth is 44.1% with CAKI-1 renal, 69.9% in the experiment on A498 renal and 87% in the experiment with CCRF-CEM leukemia.

On to `COC(=O)[C@H](C[C@H](Cc1ccccc1)NC(=O)c1csc([C@@H](C[C@H](C(C)C)N(C)C(=O)[C@@H](NC(=O)[C@H]2CCCCN2C)C(C)C)OC(C)=O)n1)NC(=O)OCc1ccccc1`, for which the growth in the experiment with SK-MEL-2 melanoma was 5.82% [8.5 µM] (active); in the experiment on EKVX NSCLC, 54.7% [8.5 µM]; in the experiment with SN12C renal it was 9.35% [8.5 µM] (active); in the experiment with UO-31 renal, 32.3% [8.5 µM]; in the experiment on TK-10 renal, 44.2% [8.5 µM]; with ACHN renal it was 13.5% [8.5 µM]. Moreover, the growth in the experiment with CAKI-1 renal was 34.9% [8.5 µM]; in the experiment on HL-60(TB) leukemia, -30.3% [8.5 µM] (active); in the experiment on CCRF-CEM leukemia, 6.6% [8.5 µM] (active).

Source of the values: PubChem BioAssay (NCI).
